According to PubChem BioAssay (NCATS):
Records with an inconclusive call do not appear. The source made the active and inactive calls. Unless noted, the call rests on the fitted dose curve; in most records, active means well fitted curve in either direction with a large enough effect (not every such curve was filed as active); inconclusive means small, poorly fitted or top-dose-only effect, or another doubt; inactive means flat fitted curve, though single readings scatter.

What was measured:
[1] = molecular target: Lysosomal acid glucosylceramidase (Homo sapiens) (UniProt P04062); experiment: Glucocerebrosidase-p2 (AID 348; in the data active means potency below about 10 µM; further: potency means the concentration at half of the fitted maximal effect); settings: purified GBA, blue fluorogenic substrate, 40 min
Chain of Lysosomal acid glucosylceramidase (Homo sapiens) (P04062 whole entry, looked up): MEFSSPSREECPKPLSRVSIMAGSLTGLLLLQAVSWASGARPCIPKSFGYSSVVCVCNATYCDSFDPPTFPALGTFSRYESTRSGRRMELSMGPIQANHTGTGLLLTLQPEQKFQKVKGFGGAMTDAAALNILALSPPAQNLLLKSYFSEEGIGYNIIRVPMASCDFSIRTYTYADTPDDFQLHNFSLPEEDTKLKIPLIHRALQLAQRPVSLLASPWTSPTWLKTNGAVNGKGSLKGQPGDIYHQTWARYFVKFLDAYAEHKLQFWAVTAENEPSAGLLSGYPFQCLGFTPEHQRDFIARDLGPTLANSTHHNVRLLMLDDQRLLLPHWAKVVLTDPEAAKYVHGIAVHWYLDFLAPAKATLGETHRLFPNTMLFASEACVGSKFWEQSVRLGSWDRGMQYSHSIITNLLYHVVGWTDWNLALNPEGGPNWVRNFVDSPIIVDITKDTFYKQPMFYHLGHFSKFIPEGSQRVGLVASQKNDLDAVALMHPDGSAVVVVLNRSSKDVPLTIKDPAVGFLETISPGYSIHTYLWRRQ
Outline: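 Normal human glucocerebrosidase (0.2 nM) with blue fluorogenic substrate (80 uM final) in citrate/phosphate pH 5.9 with 10mM sodium taurocholate, 0.01% tween-20; 40 min RT, NaOH/glycine stop; fluorescence Ex 365/Em 440; AC50 from a titration from 0.6 nM upwards.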

[2] = AP1 Signaling Pathway (AID 357); settings: ME-180 AP-1-bla reporter, EGF-induced, beta-lactamase ratio, 5 h; at 7.69 µM (top of the series) unless noted;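 further: ME-180 reporter cells stimulated with EGF at its EC50 level; on the % scale 0 is the no-effect control and ±100 the full control effect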
Outline: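 Beta-lactamase reporter under AP-1 response element, ME-180 background. Stimulus: EC50 EGF. Compound exposure 5 h, 37 °C. Detection: CCF4, 2.5 h RT, 460/530 nm. Values: AC50 from titration.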

[3] = molecular target: Cytochrome P450 1A2 (Homo sapiens) (UniProt P05177); experiment: p450-cyp1a2 (AID 410; calls by dose curve; further: potency means the concentration at half of the fitted maximal effect;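 on activity change, negative = inhibition: -100% = full effect of reference inhibitor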); settings: recombinant CYP1A2, luciferin-ME demethylation, luminescence; series mostly up to 11.4 µM
Chain of Cytochrome P450 1A2 (Homo sapiens) (P05177 whole entry, looked up): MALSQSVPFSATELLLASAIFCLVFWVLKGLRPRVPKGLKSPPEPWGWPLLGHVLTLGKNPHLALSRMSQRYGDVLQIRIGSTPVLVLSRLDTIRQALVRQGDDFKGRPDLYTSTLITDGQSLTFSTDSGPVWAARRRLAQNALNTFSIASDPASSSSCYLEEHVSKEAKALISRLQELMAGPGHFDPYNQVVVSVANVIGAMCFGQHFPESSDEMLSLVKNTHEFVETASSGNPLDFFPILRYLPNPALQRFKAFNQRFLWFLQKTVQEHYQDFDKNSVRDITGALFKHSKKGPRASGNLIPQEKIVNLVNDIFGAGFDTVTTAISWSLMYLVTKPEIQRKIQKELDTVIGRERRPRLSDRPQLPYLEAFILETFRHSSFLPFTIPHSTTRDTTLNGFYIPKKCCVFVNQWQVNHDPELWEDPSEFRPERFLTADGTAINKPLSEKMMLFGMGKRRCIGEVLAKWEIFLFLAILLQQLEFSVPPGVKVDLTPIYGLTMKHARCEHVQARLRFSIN
Outline: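 Luminescent demethylation readout: Luciferin-ME (100uM, equal to Km) turned over by 20nM CYP1A2 for 60 min at room temperature after NADPH regeneration addition, following 10 min compound preincubation. Normalization used 57 uM furafylline as full inhibition.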

[4] = NFAT Signaling Pathway (AID 444); settings: Jurkat NFAT-bla M1, carbachol, beta-lactamase ratio, 5 h; at 7.69 µM (top of the series) unless noted;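 further: carbachol stimulus at about its EC50 of 1 µM final; on the % scale 0 is the no-effect control and ±100 the full control effect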
Outline: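 Jurkat cells with NFAT-driven β-lactamase reporter and co-expressed M1 receptor, stimulated with carbachol (final 1 uM, ~EC50), compound titration, 5 h at 37 °C. CCF4 loaded 1 h at RT; 460/530 nm ratio gave %activity and AC50.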

[5] = Stat Signaling Pathway (AID 446); settings: ME-180 (cervical carcinoma) SIE beta-lactamase reporter, IL-6 stimulated, 5 h; at 7.69 µM (top of the series) unless noted;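 further: ME-180 cervical cancer cells given 40 pM IL-6 alongside compound; SIE-controlled beta-lactamase reporter measured as 460/530 nm FRET emission ratio; on the % scale 0 is the no-effect control and ±100 the full control effect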
Outline: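 Overnight-plated ME-180 cells bearing a STAT Inducible Element beta-lactamase reporter; 5 h co-exposure to compound and 40 pM IL-6; values normalized to 300 pM IL-6 and 125 nM JAK inhibitor controls.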

[6] = molecular target: Glucocorticoid receptor (Homo sapiens) (UniProt P04150); experiment: GR-GFP Redistribution (AID 450;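 active means compounds whose dose series gives a full or clear partial fitted curve of increased nuclear translocation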; further: potency means the concentration at half of the fitted maximal effect); settings: U2OS GR-GFP nuclear translocation, laser cytometry, 2 h
Chain of Glucocorticoid receptor (Homo sapiens) (P04150 whole entry, looked up, the tested form may be a part): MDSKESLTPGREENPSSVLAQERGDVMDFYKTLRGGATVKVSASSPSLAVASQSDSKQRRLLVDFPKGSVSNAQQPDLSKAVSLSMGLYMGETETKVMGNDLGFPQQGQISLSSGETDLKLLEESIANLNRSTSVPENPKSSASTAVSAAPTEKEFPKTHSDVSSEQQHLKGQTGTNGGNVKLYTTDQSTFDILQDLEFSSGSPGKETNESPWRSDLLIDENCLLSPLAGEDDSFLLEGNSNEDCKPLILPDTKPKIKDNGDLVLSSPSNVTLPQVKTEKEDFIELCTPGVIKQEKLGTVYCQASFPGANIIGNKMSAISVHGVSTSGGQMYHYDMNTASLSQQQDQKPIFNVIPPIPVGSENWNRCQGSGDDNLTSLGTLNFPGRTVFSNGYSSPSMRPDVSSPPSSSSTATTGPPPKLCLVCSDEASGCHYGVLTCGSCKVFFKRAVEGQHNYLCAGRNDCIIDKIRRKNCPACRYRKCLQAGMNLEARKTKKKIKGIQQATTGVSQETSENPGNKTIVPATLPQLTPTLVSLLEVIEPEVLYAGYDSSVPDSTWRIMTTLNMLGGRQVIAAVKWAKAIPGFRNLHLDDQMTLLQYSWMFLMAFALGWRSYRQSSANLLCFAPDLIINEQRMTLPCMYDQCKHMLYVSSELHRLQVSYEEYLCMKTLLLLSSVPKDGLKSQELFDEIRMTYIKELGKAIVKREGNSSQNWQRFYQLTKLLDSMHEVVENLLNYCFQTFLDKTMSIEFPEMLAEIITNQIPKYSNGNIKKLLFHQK

[7] = molecular target: Glucocorticoid receptor (Homo sapiens) (UniProt P04150); experiment: GR-EFC Redistribution (AID 451; calls by dose curve; further: potency means the concentration at half of the fitted maximal effect); settings: CHO-K1 GR-EFC translocation, beta-gal luminescence, 2 h
Outline: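 CHO-K1 cells expressing nuclear EA and GR-ED fragments of b-gal; compounds titrated up to 46 uM final, 2 h at 37 C. GR nuclear translocation read as complemented b-gal luminescence after 1 h RT detection.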

[8] = molecular target: Mitogen-activated protein kinase 10 (Mus musculus) (UniProt Q61831); experiment: JNK3 AlphaScreen Assay (AID 530); settings: JNK3 lysate, c-Jun phosphorylation; series mostly up to 11.4 µM;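 further: kinase came from lysate of stimulated human HepG2 cells; signal reports phosphorylation of biotinylated GST-cJun 1-79 at Ser73 with 10 µM ATP; on the % scale 0 is the no-effect control and ±100 the full control effect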
Outline: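 Activity was read by AlphaScreen after JNK3-containing HepG2 lysate (cytokine pre-activated) phosphorylated biotinylated GST-cJun with 10 uM ATP at room temperature. Phospho-Ser73 cJun antibody with Protein-A acceptor beads provided detection.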

[9] = molecular target: 3',5'-cyclic-AMP phosphodiesterase 4B (Homo sapiens) (UniProt Q07343); experiment: qHTS Assay for Inhibitors of PDE-IV (AID 607; active means well fitted activation curve with a large enough effect in the main read-out, with a control signal flat, not every such curve was filed as active; further: % of control where 0% means no effect); settings: HEK293 ACTOne CNG channel cells, membrane potential fluorescence; series mostly up to 22.9 µM
Chain of 3',5'-cyclic-AMP phosphodiesterase 4B (Homo sapiens) (Q07343 whole entry, looked up): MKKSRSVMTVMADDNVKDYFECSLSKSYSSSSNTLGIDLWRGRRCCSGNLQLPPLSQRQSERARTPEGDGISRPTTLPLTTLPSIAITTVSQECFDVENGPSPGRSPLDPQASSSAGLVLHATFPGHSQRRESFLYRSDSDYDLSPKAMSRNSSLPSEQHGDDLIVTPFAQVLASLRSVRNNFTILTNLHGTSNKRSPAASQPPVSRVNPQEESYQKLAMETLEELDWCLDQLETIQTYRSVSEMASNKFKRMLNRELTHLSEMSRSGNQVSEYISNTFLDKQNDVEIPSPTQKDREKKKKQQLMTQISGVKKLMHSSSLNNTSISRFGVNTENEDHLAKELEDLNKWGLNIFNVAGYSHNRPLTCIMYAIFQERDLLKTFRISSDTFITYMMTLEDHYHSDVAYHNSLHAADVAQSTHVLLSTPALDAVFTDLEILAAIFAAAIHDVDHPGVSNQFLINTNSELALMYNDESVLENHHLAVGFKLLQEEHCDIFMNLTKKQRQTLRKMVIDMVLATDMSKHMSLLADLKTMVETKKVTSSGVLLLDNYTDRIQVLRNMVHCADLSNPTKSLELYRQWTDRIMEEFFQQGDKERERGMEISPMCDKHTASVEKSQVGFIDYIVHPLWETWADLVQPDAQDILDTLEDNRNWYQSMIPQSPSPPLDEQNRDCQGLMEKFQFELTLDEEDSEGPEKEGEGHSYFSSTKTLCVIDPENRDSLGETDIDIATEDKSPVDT
Outline: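 Live HEK293 cells with a modified cyclic nucleotide-gated (CNG) channel report intracellular cAMP via membrane-potential dye fluorescence (ex 535/em 590 nm). Endogenous PDE-IV was targeted. Compounds were tested at up to 22.9 uM final; RO 20-1724 100 uM served as control.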

O=C1[C@@H]2[C@@H]3C=C[C@H]([C@@H]2C(=O)N1CN1CCSCC1)[C@@H]1[C@@H]2C(=O)N(CN4CCSCC4)C(=O)[C@@H]2[C@H]31
inactive: Potency [1] > 11.4 µM | activity change, negative = inhibition [2] 11.7% | Potency [3] | activity change, negative = inhibition [4] 5.4% | activity, negative = inhibition [5] -1.73% | Potency [6] > 46 µM | Potency [7] > 9.22 µM | Potency [8] | Potency [9]

N[C@H](C(=O)O)[C@H](N)C(=O)O
inactive: Potency [1] > 11.4 µM | activity change, negative = inhibition [2] 9.49% | Potency [3] | activity change, negative = inhibition [4] -1.65% | activity, negative = inhibition [5] 4.68% | Potency [6] > 46 µM | Potency [7] > 9.22 µM | Potency [8] | Potency [9]

Nc1cccc2cc(S(=O)(=O)Nc3ccc(C(=O)O)cc3)ccc12
inactive: Potency [1] > 11.4 µM | activity change, negative = inhibition [2] -0.623% | Potency [3] | activity change, negative = inhibition [4] 12.7% | activity, negative = inhibition [5] -1.24% | Potency [6] > 46 µM | Potency [7] > 9.22 µM | Potency [8] | Potency [9]

Cc1cc(C)nc(SCCc2cccc[n+]2C)n1
inactive: Potency [1] > 11.4 µM | activity change, negative = inhibition [2] -4.14% | activity change, negative = inhibition [3] -18.6% [at 2.29 µM] | activity change, negative = inhibition [4] -24.4% | activity, negative = inhibition [5] 6.72% | Potency [6] > 46 µM | Potency [7] > 9.22 µM | Potency [8] | Potency [9]

C/C(=N/Nc1nc(C)cc(=O)[nH]1)C(=O)O
inactive: Potency [1] > 11.4 µM | activity change, negative = inhibition [2] 1.69% | Potency [3] | activity change, negative = inhibition [4] 1.78% | activity, negative = inhibition [5] -0.204% | Potency [6] > 46 µM | Potency [7] > 9.22 µM | Potency [8] | Potency [9]

C[C@@H](CNC(N)=O)NC(N)=O
inactive: Potency [1] > 11.4 µM | activity change, negative = inhibition [2] 4.39% | Potency [3] | activity change, negative = inhibition [4] 12.2% | activity, negative = inhibition [5] 5.82% | Potency [6] > 46 µM | Potency [7] > 9.22 µM | Potency [8] | Potency [9]

O=C(O)CCC(=O)Nc1ccc2ccccc2c1
active: Potency [3] 0.0631 µM
inactive: Potency [1] > 11.4 µM | activity change, negative = inhibition [2] -0.421% | activity change, negative = inhibition [4] 4.48% | activity, negative = inhibition [5] 8.45% | Potency [6] > 46 µM | Potency [7] > 9.22 µM | Potency [8] | Potency [9]

Nc1ccc(S(=O)(=O)c2ccc(NC(=O)c3cccnc3)cc2)cc1
inactive: Potency [1] > 11.4 µM | activity change, negative = inhibition [2] -0.755% | activity change, negative = inhibition [3] -21.1% [at 2.29 µM] | activity change, negative = inhibition [4] 12.7% | activity, negative = inhibition [5] 8.7% | Potency [6] > 46 µM | Potency [7] > 9.22 µM | Potency [8] | Potency [9]

O=C(O)C[C@H](Cc1ccc2c(c1)OCO2)C(=O)O
inactive: Potency [1] > 11.4 µM | activity change, negative = inhibition [2] 2.2% | Potency [3] | activity change, negative = inhibition [4] -29.5% | activity, negative = inhibition [5] -2.05% | Potency [6] > 46 µM | Potency [7] > 9.22 µM | Potency [8] | Potency [9]

N#CC(CC(=O)O)=C(c1ccccc1)c1ccccc1
inactive: Potency [1] > 11.4 µM | activity change, negative = inhibition [2] 6.62% | activity change, negative = inhibition [3] -14.5% [at 2.29 µM] | activity change, negative = inhibition [4] -1.1% | activity, negative = inhibition [5] 1.35% | Potency [6] > 46 µM | Potency [7] > 9.22 µM | Potency [8] | Potency [9]

O=C(Nc1ccc2oc(=O)c(C(=O)O)cc2c1)Oc1ccccc1
inactive: Potency [1] > 11.4 µM | activity change, negative = inhibition [2] -4.82% | activity change, negative = inhibition [3] -15.3% [at 2.29 µM] | activity change, negative = inhibition [4] 9.87% | activity, negative = inhibition [5] 1.95% | Potency [6] > 46 µM | Potency [7] > 9.22 µM | Potency [8] | Potency [9]

NC1=C2NC=N[C@@H]2N(C/C=C\c2ccccc2)C=N1
inactive: Potency [1] > 11.4 µM | activity change, negative = inhibition [2] 1.36% | activity change, negative = inhibition [3] -12.4% [at 2.29 µM] | activity change, negative = inhibition [4] 4.81% | activity, negative = inhibition [5] 13.2% | Potency [6] > 46 µM | Potency [7] > 9.22 µM | Potency [8] | Potency [9]

NCCc1nc(-c2nc(C(=O)O)cs2)cs1
inactive: Potency [1] > 11.4 µM | activity change, negative = inhibition [2] -1.29% | Potency [3] | activity change, negative = inhibition [4] -25.9% | activity, negative = inhibition [5] -10% | Potency [6] > 46 µM | Potency [7] > 9.22 µM | Potency [8] | Potency [9]

O=C1c2ccccc2C(=O)N1C[C@]1(C(=O)O)NCCS1(=O)=O
inactive: Potency [1] > 11.4 µM | activity change, negative = inhibition [2] -0.765% | activity change, negative = inhibition [3] -5.5% [at 2.29 µM] | activity change, negative = inhibition [4] 7.39% | activity, negative = inhibition [5] -1.43% | Potency [6] > 46 µM | Potency [7] > 9.22 µM | Potency [8] | Potency [9]

N[C@@H]1[C@@H]2[C@@H]3C[C@H]4N(CC[C@@]14C(=O)C(=O)O)CC3=CCO[C@@H]2CC(=O)O
inactive: Potency [1] > 11.4 µM | activity change, negative = inhibition [2] -3.74% | Potency [3] | activity change, negative = inhibition [4] 4.96% | activity, negative = inhibition [5] 6.97% | Potency [6] > 46 µM | Potency [7] > 9.22 µM | Potency [8] | Potency [9]
